DRD3 agonist: activates the human D3 dopamine receptor | D3R DiscoveRx beta-arrestin cells, luminescence, 90 min | P35462 | max activation, % | hit rate 0.58% among 410,000; in the data active = max activation above about 30%; note: 0% is about no effect
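Agonist mode: compounds and dopamine controls were applied to plated cells for 90 min at 37 degrees C after an overnight attachment at 1500 cells/well. Luminescent read-out followed 30 - 60 minutes at room temperature with DiscoveRx detection reagent.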
mIDH1 inhibitor: human IDH1 R132H inhibition; O75874; IDH1-R132H enzyme, NADPH consumption, diaphorase/resazurin fluorescence; Potency, µM (series often up to 76.6 µM), for inactives: at the highest dose activity change, negative = inhibition, actives largely listed as inhibitors; hit rate 0.093% among 390,000; AID 602179; note: potency is the fitted concentration of half-maximal effect; % is set by controls: 0 for no effect and ±100 for the full control effect; nearly all actives have a fitted effect of over 65% in size
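IDH1-R132H (0.5 ug/mL dispensed) in pH 7.5 Tris buffer was preincubated 30 min with compound, then given a substrate mix of 0.016 mM NADPH and 2 mM alpha-KG for 80 min at room temperature; remaining NADPH was read by diaphorase/resazurin fluorescence.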
a7 integrin act: activators of alpha7 integrin expression for muscular dystrophy; alpha7betagal myoblasts, beta-gal FDG fluorescence, 48 h; Potency, µM (highest dose often 38.3 µM), inactives show at the top dose activation, actives largely listed as activators; hit rate 0.064% among 350,000; AID 624291;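 note: potency is the fitted concentration of half-maximal effect; 100% = response of the positive control SU9516; nearly all actives have a fitted effect of over 60% in size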
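alpha7betagal+/- myoblasts (passage 13, 250/well) treated 48 h at 37C with compounds at 1:260 dilution of DMSO stock. Lysed, then beta-galactosidase activity read as FDG fluorescence (ex 480/em 540) after 30 min, with pre-read for autofluorescence.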
B2AR arrestin: agonists driving beta-arrestin recruitment to human beta2-adrenergic receptor; P07550; Potency, µM (titrated, usually from 46.1 µM), without a hit: at the top dose activation, most hits filed as activators; beta-arrestin recruitment to beta2AR, cell-based reporter; hit rate 0.02% among 330,000;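 note: potency is the fitted concentration of half-maximal effect; 0% = DMSO controls and full agonism = EC100 isoproterenol or metaproterenol; nearly all actives have a fitted effect of over 65% in size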
Target sequence (P07550 whole entry, looked up): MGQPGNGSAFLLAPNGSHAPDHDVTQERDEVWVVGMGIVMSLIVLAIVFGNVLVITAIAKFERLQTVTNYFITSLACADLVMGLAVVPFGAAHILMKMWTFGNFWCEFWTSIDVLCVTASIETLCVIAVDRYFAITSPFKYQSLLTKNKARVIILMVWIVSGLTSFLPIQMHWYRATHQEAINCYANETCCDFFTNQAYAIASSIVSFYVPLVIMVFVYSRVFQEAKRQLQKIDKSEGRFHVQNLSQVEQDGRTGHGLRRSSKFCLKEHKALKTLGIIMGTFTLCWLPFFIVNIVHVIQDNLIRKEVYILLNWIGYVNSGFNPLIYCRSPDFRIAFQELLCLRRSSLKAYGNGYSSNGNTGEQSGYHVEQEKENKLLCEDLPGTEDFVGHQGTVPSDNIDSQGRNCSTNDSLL
DRD3 antagonist: antagonists of human D3 dopamine receptor. D3R cells, DiscoveRx beta-arrestin luminescence, antagonist mode; stronger effect = lower value. P35462. max response, negative = inhibition, %. hit rate 2.5% among 360,000; in the data active = max response below about -50%; inconclusive = no clear call, values can overlap the other calls; note: % is set by controls: 0 for no effect and ±100 for the full control effect
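Cells expressing the human receptor were seeded at 1500 cells/well, incubated overnight at 37 degrees C in 5% CO2, then exposed to library compounds with dopamine controls for 90 minutes at 37 degrees C before luminescent detection.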
An asterisk follows results filed as active; ? = inconclusive; · = no result shown; [ ] = dose if it differs, or a comment. A selection: hits, their analogues and other compounds. The true share with any hit is near 2.9%. Unless noted, calls come from the whole dose curve; as a rule, active = well fitted curve in the direction sought with a large enough effect; inconclusive = small, poorly fitted or top-dose-only effect, or another doubt; inactive = no such curve, though single readings can be large; an effect the other way counts as inactive or inconclusive.

SMILES	DRD3 agonist	mIDH1 inhibitor	a7 integrin act	B2AR arrestin	DRD3 antagonist
COc1ccc(-c2noc(CCC(=O)NCCCN3CCN(c4ccccc4F)CC3)n2)cc1	-13	-8%	-47%	0%	-95*
O=C1Nc2ccccc2C1Cc1ccccc1 (configuration not stated)	29	11%	32%	-1%	2
COC(=O)c1ccccc1NC(=O)CSc1nnnn1C1CCCCC1	-5	7%	21%	0%	22
Cc1cc(C)n(-c2nnc(Nc3ccc(C)c(Cl)c3)c3ccccc23)n1	-10	4%	·	·	·
Cc1ccc2nc(/C(C#N)=C\c3ccc(N4CCOCC4)o3)[nH]c2c1	3	3%	-7%	0%	0
CCc1nnc(NS(=O)(=O)c2ccc(NS(=O)(=O)c3ccccc3[N+](=O)[O-])cc2)s1	-7	0%	?	0%	-25
Cn1cccc1/C=C(/C#N)C(N)=S	-18	1%	-10%	11%	-63*
Cc1ccc(-n2c(Cl)c(Cl)nc(Cl)c2=O)cc1	-48	12%	?	?	-106*
O=C(CSc1n[nH]c(-c2ccncc2)n1)Nc1ccc(Cl)c(Cl)c1	4	-4%	3%	-1%	2
CC1=NN(C(N)=S)C(=O)C1N=Nc1ccc([N+](=O)[O-])cc1 (configuration not stated)	-1	-6%	-18%	7.1µM*	-15
O=S(=O)(c1cnc(Cl)c(Cl)c1)N1CCc2ccccc21	-17	5%	-45%	5%	-15
O=C(CN1CCN(c2ccccc2F)CC1)c1c[nH]c2ccc(F)cc12	-4	5%	2%	-1%	-10
c1cnc(N2CCN(Cc3c[nH]c4ccccc34)CC2)nc1	-7	-3%	-50%	0%	-51*
Clc1cccc(CN2CCN(Cc3ccco3)CC2)c1	-41	10%	?	0%	-66*
Cc1cc(-c2csc(N)n2)c(C)n1CCC(C)C	1	-3%	-21%	0%	17
c1ccc(CNc2nc(-c3ccccn3)nc3ccccc23)cc1	-15	6%	-12%	0%	-74*
Cc1cccc(NC(=O)CN(CC2CCCO2)C(=O)c2cc3ccccc3o2)c1C (configuration not stated)	0	0%	17%	0%	17
O=C(CSc1nnc(-c2ccccc2F)n1C1CC1)NC(=O)c1cccc([N+](=O)[O-])c1	-54	10%	3%	0%	-57*
COc1ccccc1CNC(=S)NC1CCCCC1	-11	0%	29%	0%	-18
COCCC(=O)N1CCCC(CCC(=O)NCc2ccc(F)c(F)c2)C1 (configuration not stated)	-10	-3%	?	0%	-21
Cc1cccc(C(=O)Nc2ccc(OCc3cc(=O)n4ccsc4n3)cc2)c1	1	29%	·	·	·
CCOc1cc(NC(=O)C2CCCCC2)c(OCC)cc1NC(=O)c1ccccn1	49*	1%	-1%	-1%	17
CCN(CC)S(=O)(=O)c1ccc(-c2nnc(SCc3nnc(-c4ccc(C)cc4)o3)n2CC)cc1	2	2%	1%	0%	-3
CCN1CCN(c2oc(-c3ccccc3C)nc2S(=O)(=O)c2ccccc2)CC1	-36	9%	-33%	0%	-83*
Cc1ccnc(NC(=O)Nc2ccc(Br)cc2Cl)c1	-14	6%	9%	0%	-54*
SMILES	DRD3 agonist	mIDH1 inhibitor	a7 integrin act	B2AR arrestin	DRD3 antagonist
COC(=O)c1[nH]c2cccc(OC)c2c1NC(=O)CCN1CCN(c2ccccc2OC)CC1	-46	0%	-19%	-1%	-90*
CCc1nnc(NC(=O)c2nc(S(=O)(=O)Cc3cccc(C)c3)ncc2Cl)s1	-24	0%	0%	0%	-70*
CCCCC(=O)Nc1ccccc1CC	-15	9%	13%	-1%	-65*
CCNC(=S)N/N=C(\C)c1ccc2ccccc2c1OC(F)F	30*	2%	-30%	8%	-5
CN1CCc2c(c3ccccc3n2C)C1	-3	13%	3%	0%	-73*
O=C(NC(Cc1ccccc1)c1nc2ccccc2[nH]1)c1ccc(Cl)c([N+](=O)[O-])c1 (configuration not stated)	-19	9%	-49%	-1%	-63*
O=c1ccn(Cc2ccccc2)c(=O)n1Cc1ccccc1	-1	-1%	1%	0%	-50*
Cc1ccc(C)n1-c1nnc(N2CCC(C(=O)Nc3ccccc3Br)CC2)s1	5	·	·	·	·
CC1(C)CC(=O)c2cc(OCC(=O)NCCN3CCCc4ccccc43)ccc2O1	-31	1%	-3%	0%	-68*
CCc1ccc(N(C(=O)c2ccco2)C(C(=O)NC2CCCC2)c2ccncc2)cc1 (configuration not stated)	3	-11%	?	0%	-3
CC(C)(C)NC(=O)CN(C(=O)C(=O)Nc1ccc2c(c1)OCCO2)C(C)(C)C	-16	-1%	0%	-1%	-11
Cc1nc2ccccc2c2oc(C(=O)NCCCN3CC(C)CC(C)C3)cc12 (configuration not stated)	-17	-4%	-49%	0%	-65*
O=C(NCC(c1ccc(F)cc1)N1CCOCC1)c1c(F)cccc1F (configuration not stated)	3	21%	3%	0%	4
CCOc1ccccc1C(=O)N(Cc1ccc(N(C)C)cc1)CC1CCCO1 (configuration not stated)	8	40%	·	·	·
COc1cccc(N2CCN(Cc3cc(=O)oc4cc(C)ccc34)CC2)c1	-13	0%	·	·	·
COc1cc(Cl)c(CNC[C@H]2O[C@@H](n3cnc4c(N)ncnc43)[C@H](O)[C@@H]2O)c(Cl)c1O	-2	-12%	0%	-1%	17
CC(C)c1ccc(S(=O)(=O)c2cnc(SCC(=O)Nc3cccc(C(F)(F)F)c3)nc2N)cc1	8	-9%	·	·	·
CCN1CCN(C(c2ccccc2Cl)c2sc3nc(-c4ccco4)nn3c2O)CC1 (configuration not stated)	-17	-5%	·	·	·
Cc1nn(CC(=O)NCc2cccc(F)c2)c(=O)c2c(C)n(-c3ccc(Cl)cc3)nc12	13	-3%	·	·	·
COc1cccc(CNC(=O)CCC2CCCN(C/C=C/c3ccccc3OC)C2)c1 (configuration not stated)	-13	-1%	-10%	0%	-55*
CC(C)CCOc1ccc(CO[C@@H]2[C@H]3OC(C)(C)O[C@H]3O[C@@H]2C(O)CO)cc1 (some centres not stated)	-6	15%	-12%	-1%	-3
O=S(=O)(NCc1nc2cccnc2n1Cc1ccccc1Cl)c1ccc2c(c1)CCCC2	-1	2%	·	·	·
COc1ccc(CN2CCN(C(=O)c3ccc(-c4ccccc4)cc3)CC2)c(OC)c1OC	6	-4%	10%	0%	9
CC1(C)Oc2ccc3ccc(=O)oc3c2/C(=C/Nc2ccc(O)cc2)C1=O	28	-4%	4%	0%	20
Nc1nc(Cl)c(N)c(NCC2(CO)CC(CCc3ccccc3)C2)n1 (configuration not stated)	-11	10%	-30%	·	-15
CCCCNCCOCCOc1ccccc1-c1ccccc1	-6	7%	-52%	-1%	-87*

Screens: PubChem, National Center for Advancing Translational Sciences (NCATS)
